# A selection: hits, their analogues and other compounds. The true share with any hit is near 3.6%.
# MazF activator: activators of E. coli MazEF toxin-antitoxin RNase, primary screen, biochemical, fluorescence, uHTS; activation, % at 20 µM; Endoribonuclease toxin MazF (Escherichia coli (strain K12)), P0AE70; FAM/BHQ RNA-DNA oligo cleavage fluorescence, 5 h; AID 504720, 2011; actives 0.32% (n = 350,000); in the data active = activation above about 50%
# BoNT A protease: BoNT/A light chain protease inhibitors, primary screen, biochemical, flow cytometry, MLPCN library | multiplex microsphere protease substrate cleavage | inhibition, % at 10 µM | actives 0.17% (n = 360,000) | AID 588499, 2011
# Anthrax LF inh2: Bacillus anthracis LF protease inhibitors, primary screen, biochemical, multiplex microsphere, MLPCN library | Lethal factor (Bacillus anthracis), P15917 | multiplex microsphere protease cleavage assay | inhibition, % at 10 µM | actives 0.12% (n = 360,000) | AID 588501, 2011
# Bead autofluor: compound fluorescence in toxin protease inhibitor counterscreen; AID 624483; compound autofluorescence counterscreen, microsphere flow cytometry; hits give high values; fluorescence intensity (no concentration beside the values); actives 3.1% (n = 360,000); in the data active = fluorescence intensity above about 16000; inconclusive = no clear call, values can overlap the other calls
# BoNT F protease: BoNT/F light chain protease inhibitors, primary screen, biochemical, flow cytometry, MLPCN library; Botulinum neurotoxin type F light chain protease (Clostridium botulinum); Multiplex microsphere protease cleavage assay; inhibition, % at 10 µM; actives 0.22% (n = 360,000); in the data active = inhibition above about 35%, passing the limit was not always enough; inconclusive = no clear call, values can overlap the other calls
# Numbers stand for hits; 0 = inactive; ? = inconclusive; - = no result given; + = active, no number. Cut-off read from the data, not from the text of the source, unless noted: active = inhibition above about 30%; inconclusive = no clear call, values can overlap the other calls; inactive = below that.
SMILES,MazF activator,BoNT A protease,Anthrax LF inh2,Bead autofluor,BoNT F protease
O=C(CSc1ncn(-c2ccccc2)n1)Nc1ccc(Br)cn1,0,0,0,21921,0
CCN(CC)c1ccc2cc(C(C)=O)c(=O)oc2c1,0,0,0,0,0
Cc1cccc2c1OCC/C2=N\NC(=O)COc1ccccc1Cl,0,0,0,22273,0
O=C(NCCc1ccc(Cl)cc1)c1cnccn1,0,0,0,0,0
O=C(COC(=O)COc1ccc(Cl)cc1Br)NCc1cccs1,0,0,0,0,0
S=C(NC1CCCCC1)c1ccc2c(c1)OCO2,0,0,0,20422,0
CCCNC(=O)c1cc(-c2ccc(OC)cc2)on1,0,0,0,16440,0
Nn1c(SCc2ccc(F)cc2)nnc1-c1ccncc1,0,0,?,0,55
Cc1ccccc1S(=O)(=O)Cc1ccc(C(=O)NCCCN2CCN(C)CC2)o1,0,0,0,22715,0
Cc1ccc(S(=O)(=O)Nc2cccc(Cl)c2)cc1NC(=O)C1CC1,0,0,0,0,0
CC1(C(=O)NCc2ccccc2)CCC(=O)N1CCCn1ccnc1 (stereo not given),-,0,0,0,0
CC(C)CCN(C(=O)Nc1ccccc1)C(C)c1cccs1 (stereo not given),0,0,0,20892,0
CC(O)(c1ccc(F)c(F)c1)c1nc(-c2cccc(C#N)c2)cs1 (stereo not given),-,0,0,0,0
Cc1ccc(-c2nnn(CC(=O)N(Cc3cccs3)C(C(=O)NC(C)(C)C)c3ccco3)n2)o1 (stereo not given),0,0,0,0,0
COc1ccc(CCN2C(=O)C3C4C=CC(C5CC45)C3C2=O)cc1OC (stereo not given),0,0,0,0,0
Cc1ccc(C(C(=O)NC(C)(C)C)N(CC2CCCO2)C(=O)Cn2nnc(-c3ccc(C)o3)n2)cc1 (stereo not given),0,?,0,16426,0
Cc1ccc(C)c(NC(=O)c2ccccn2)c1,0,?,0,20724,0
O=C(c1ccccc1)c1cc2ccccc2o1,0,0,0,0,0
CCOC(=O)c1cc(OC(C)=O)c2ccc(OC)c(OC)c2c1,0,0,0,0,0
CC1CC(=O)N(CC(=O)Nc2ccc3c(c2)OCCO3)c2ccccc2S1 (stereo not given),0,0,0,16421,0
O=C(OCc1ccccc1C(F)(F)F)c1ccc(Br)c(S(=O)(=O)N2CCOCC2)c1,0,-,-,-,-
CCCc1cc(C(=O)NNC(=S)NCc2ccccc2)cs1,0,0,0,22370,0
COc1ccc2nc(NC(=O)Cc3cccs3)sc2c1,0,0,0,0,0
COC(=O)CC1(C(=O)OC)Nc2cc(Cl)c(Cl)cc2S(=O)(=O)N1O (stereo not given),122.6,0,0,0,0
CC(C)N1CCC(=O)NC1=O,0,0,0,0,0
SMILES,MazF activator,BoNT A protease,Anthrax LF inh2,Bead autofluor,BoNT F protease
COc1ccc2nc(NC(=O)CN(c3ccc(C)cc3)S(=O)(=O)c3c(C)nn(C)c3C)sc2c1,0,0,0,20805,0
COc1cccc(C(=O)N(CN2CCCC2=O)c2cccc(Cl)c2)c1OC,0,0,0,16669,0
O=C(NCCCn1ccnc1)c1ccco1,0,0,0,24362,0
O=C(NC(c1cccnc1)c1ccc2c(c1)OCO2)C1CCN(CCOc2ccc(Cl)cc2Cl)CC1 (stereo not given),-,0,0,0,0
CCN1CCc2nc3sc(C(=O)N4CCc5ccccc5C4)c(N)c3cc2C1,0,0,0,0,0
C=CCNC(=S)NNC(=O)c1cccn(Cc2ccc(Cl)cc2)c1=O,0,?,?,?,?
O=C(COc1cc(Cl)ccc1Cl)N1CCNC1=O,0,0,0,0,0
CCN(CC)c1ccc2cc(-c3nc4ccccc4n3C)c(=O)oc2c1,0,0,0,16417,0
O=c1c(-c2nc3ccccc3s2)cccn1Cc1ccccc1,0,?,0,22734,0
CCCCn1c(SCC(=O)N2CCCCC2)nc2cc(S(N)(=O)=O)ccc21,0,0,0,19717,0
Cc1ccc(NC(=O)CSc2nnc(-c3cnccn3)n2-c2ccccc2)cc1,0,?,0,16733,0
CCN(CC)c1ccc2cc(C(=O)Nc3ccccn3)c(=O)oc2c1,+,0,0,0,0
Cn1c(=O)c(=O)n(C)c2cc(S(=O)(=O)N3CCCCC3)ccc21,0,0,0,23051,0
O=C(NNC(=O)c1ccccc1F)c1cccc(Cl)c1,0,0,0,25813,0
COc1cc(C(=O)NC(=S)Nc2ccc(Cl)c(C(=O)O)c2)cc(OC)c1OC,0,0,0,0,0
CN(C(=O)c1cccc(NC(=O)Cc2ccc(NC(=O)C3CCCN(S(=O)(=O)c4cccc([N+](=O)[O-])c4)C3)cc2)c1)C1CCCC1 (stereo not given),0,0,0,0,0
Cc1cc(NC(=O)CCC(=O)N2CCC3(CC2)OCCO3)no1,0,0,0,23557,0
COCCn1c(SCC(=O)NNC(=O)c2cc(Cl)ccc2OC)nnc1-c1ccncc1,0,0,0,0,0
CSc1nc(SCC(=O)NC(c2ccccc2)c2ccccc2)c2c3c(sc2n1)CN(C)CC3,0,0,0,16363,0
Cc1cc(NC(=O)CSc2ccc(Cl)cc2)no1,0,0,0,22791,0
Cc1ccc(Sc2ccc(NC(=O)c3ccc(S(C)(=O)=O)cc3Cl)cc2)cc1,0,?,0,21237,0
CC1(C)CC(=O)C(C=NCCCn2ccnc2)=C(O)C1,0,0,0,21981,0
O=S(=O)(NCCN1CCOCC1)c1ccc(F)c(Cl)c1,0,0,0,0,0
CCC1CCCCN1CCCNC(=O)C1CCC(CNS(=O)(=O)c2c(C)cc(C)cc2C)CC1 (stereo not given),0,0,0,0,0
CC(C)NC(=O)C1CCN(C(=O)C(C(=O)c2ccccc2)n2cc(Cl)ccc2=O)CC1 (stereo not given),0,0,0,23513,0
SMILES,MazF activator,BoNT A protease,Anthrax LF inh2,Bead autofluor,BoNT F protease
O=S(=O)(c1ccc(OC(F)(F)F)cc1)N1CCCC(c2ccccc2)C1 (stereo not given),0,0,0,0,0
Cc1cc(/C=N/n2cnnc2)c(C)n1-c1ccccc1,0,0,0,0,0
CC1CC(C)CN(CC(=O)c2c[nH]c3ccccc23)C1 (stereo not given),0,0,0,0,35.7
CCOC(=O)C(=CNc1cccc(N)n1)C(=O)OCC,0,0,0,20625,0
Cc1cccn2cc(-c3ccc(S(=O)(=O)N4CCOCC4)cc3)nc12,0,0,0,23299,0
COc1ccc(S(=O)(=O)N2CCN(C(=O)CC3CC4CCC3C4)CC2)cc1 (stereo not given),0,0,0,0,0
Cc1cc2cc(C(c3nnnn3C3CCCC3)N(Cc3cccnc3)Cc3ccco3)c(=O)[nH]c2cc1C (stereo not given),0,0,0,0,0
O=S(=O)(c1ccc(N2CCN(c3ccc(F)cc3)CC2)cc1)N1CCCC1,0,0,0,0,0

# High-throughput results as filed in PubChem.
